Target: Tyrosine-protein kinase Blk (Homo sapiens) (UniProt P51451)
Conditions: at 1 µM

Chain of Tyrosine-protein kinase Blk (Homo sapiens) (P51451 2-505 limits assumed): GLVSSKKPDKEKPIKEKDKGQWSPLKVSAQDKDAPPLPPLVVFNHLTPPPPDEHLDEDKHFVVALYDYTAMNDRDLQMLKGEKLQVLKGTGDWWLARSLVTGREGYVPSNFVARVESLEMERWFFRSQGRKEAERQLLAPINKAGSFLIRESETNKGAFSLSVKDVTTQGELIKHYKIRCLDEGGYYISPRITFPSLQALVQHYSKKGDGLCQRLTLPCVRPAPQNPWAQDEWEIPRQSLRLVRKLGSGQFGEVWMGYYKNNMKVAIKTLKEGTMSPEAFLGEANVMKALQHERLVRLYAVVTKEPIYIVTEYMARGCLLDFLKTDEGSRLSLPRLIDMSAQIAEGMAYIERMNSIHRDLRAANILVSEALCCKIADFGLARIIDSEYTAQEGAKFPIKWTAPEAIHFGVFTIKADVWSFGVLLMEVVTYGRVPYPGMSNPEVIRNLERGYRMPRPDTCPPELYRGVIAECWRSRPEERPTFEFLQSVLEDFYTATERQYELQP

| Compound | residual activity [%] |
| --- | --- |
| CCN(CC)CCCCN1c2ccccc2Oc2ccc(Cl)cc21 | 110 |
| O=[N+]([O-])c1ccc(-c2nc(-c3ccc(F)cc3)c(-c3ccncc3)[nH]2)cc1 | 110 |
| Cc1ccc(S(=O)(=O)/C=C/C#N)cc1 | 108 |
| COc1cc2ncnc(Nc3ccc(NC(=O)c4ccccc4)cc3)c2cc1OC | 20 |
| Cn1nc2c3c(cccc31)C(=O)c1ccccc1-2 | 111 |
| Cc1nc2cc3nc(-c4cccs4)cnc3cc2n1C | 100 |
| COc1cc2ncnc(N3CCN(C(=O)Nc4ccc(Oc5ccccc5)cc4)CC3)c2cc1OC | 100 |
| CC(C)n1cnc2/c(=N/c3cccc(Cl)c3)nc(NCCO)[nH]c21 | 79 |
| Cc1cc(Nc2nc(-c3ccccc3)nc3ccccc23)n[nH]1 | 9 |
| Cc1cncc2cccc(S(=O)(=O)N3CCCN(C(=O)CN)C[C@H]3C)c12 | 122 |
| N#Cc1cnc2cnc(NCc3cccnc3)cc2c1Nc1ccc(F)c(Cl)c1 | 4 |
| COc1ccc(S(=O)(=O)N(CCO)c2ccccc2CN(C)C/C=C/c2ccc(Cl)cc2)cc1 | 99 |
| c1ccc(-c2n[nH]cc2-c2ccnc3ccccc23)nc1 | 102 |
| O=C(Nc1cccc(Nc2nccc(Nc3cccc(C(F)(F)F)c3)n2)c1)C1CC1 | 77 |
| O=C1Nc2cc(Br)ccc2/C1=C1/Nc2ccccc2/C1=N\O | 1 |
| COc1ccc(OC)c2c(=S)c3ccccc3[nH]c12 | 111 |
| O=C1NC(=O)c2c1c1c3ccccc3[nH]c1c1[nH]c3cc(Br)ccc3c21 | 102 |
| O=C(Nc1cccc(Nc2cc(Nc3cccc(C(F)(F)F)c3)ncn2)c1)C1CC1 | 97 |
| N#CCCc1ccc2c(c1)-c1[nH]c3ccc([N+](=O)[O-])cc3c1CC(=O)N2 | 24 |
| O=C1Nc2ccc(Br)cc2/C1=C\c1cc2c([nH]1)CCCC2 | 82 |
| Nc1nc(Nc2ccc(S(N)(=O)=O)cc2)nn1C(=S)Nc1c(F)cccc1F | 7 |
| Nc1cccc(-c2cc3c(Oc4cccc(O)c4)ncnc3[nH]2)c1 | 7 |
| CO[C@@H]1[C@H](N(C)C(=O)c2ccccc2)C[C@H]2O[C@]1(C)n1c3ccccc3c3c4c(c5c6ccccc6n2c5c31)C(=O)NC4 | 7 |
| COc1ccc(C(=O)Nc2sc3c(c2C(N)=O)CCCC3)cc1OC | 109 |
| CO[C@H]1[C@@H](OC)C[C@H](C)[C@@H](OC)C2=CC(=O)C=C(NC(=O)/C(C)=C/C=C/[C@H](OC)[C@@H](OC(N)=O)/C(C)=C/[C@@H]1C)C2=O | 90 |
| O=C1NC(=O)c2cc(Nc3ccc(F)cc3)c(Nc3ccc(F)cc3)cc21 | 98 |
| Oc1n[nH]c2nnc(-c3c(-c4ccccc4)nn4ccccc34)cc12 | 107 |
| O=Nc1c(-c2c(O)[nH]c3ccccc23)[nH]c2ccccc12 | 11 |
| c1ccc(-c2n[nH]c3c2oc2ccccc23)cc1 | 98 |

— ChEMBL document CHEMBL2218924, “A broad activity screen in support of a chemogenomic map for kinase signalling research and drug discovery” (Biochem J, 2013)
